Experimental findings from PubChem BioAssay (NCATS) are described below.

The test system of assay [1] is Zika virus NS2B-NS3 protease (linked construct). Kind of assay: Primary screen NINDS Rhodamine qHTS for Zika virus inhibitors (AID 1347160). Further: nearly all actives have a fitted effect of over 55% in size. Further: potency means the concentration at half of the fitted maximal effect. Put shortly: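 Purified linked NS2B-NS3 protease (NS2B hydrophilic domain joined to NS3 protease by flexible linker), 25 nM in 10 mM Tris-HCl pH 8.0, 0.01% Tween 20. Compounds titrated, 15 min preincubation at room temperature; 1.5 microM Rhodamine110 substrate, FITC fluorescence change over 15 min.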

Assay [2] in a line: OV-KATE Cancer Cell Toxicity qHTS against the NCATS CANVASS Library (AID 1347345). Further: potency means the concentration at half of the fitted maximal effect. Put shortly: (§1)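 Following a 4 h pre-incubation of 1000 seeded cells, compounds were pinned in an 11-pnt dilution series and left for 72 h; viability then came from CellTiter-Glo.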
Assay [3] is described as follows: HPAF-II Cancer Cell Toxicity qHTS against the NCATS CANVASS Library (AID 1347346). Further: nearly all actives have a fitted effect of over 55% in size. Further: potency means the concentration at half of the fitted maximal effect. Put shortly: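 Cytotoxicity in HPAF-II pancreatic cancer cells: 72 h treatment across 11 concentrations, ATP-based CellTiter-Glo luminescence endpoint.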
Assay [4] in a line: UWB1.289 Cancer Cell Toxicity qHTS against the NCATS CANVASS Library (AID 1347347). Further: nearly all actives have a fitted effect of over 60% in size. Further: potency means the concentration at half of the fitted maximal effect. Put shortly:
as §1
Background: In qHTS, concentration-response curves come from the screen itself.

Assay [5] is described as follows: Panc-1005 Cancer Cell Toxicity qHTS against the NCATS CANVASS Library (AID 1347349). Further: nearly all actives have a fitted effect of over 60% in size. Further: potency means the concentration at half of the fitted maximal effect. Put shortly: as §1
Assay [6] is described as follows: HPAF-II 24hr Apoptosis Induction qHTS against the NCATS CANVASS Library (AID 1347356). Put shortly: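 Apoptosis induction in HPAF-II pancreatic cancer cells is measured as caspase-3/7 luminescence after a 24-hour exposure to compounds.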
A short description of assay [7]: HPAF-II 12hr Apoptosis Induction qHTS against the NCATS CANVASS Library (AID 1347358). Put shortly:
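Apoptosis in HPAF-II pancreatic cancer cells is scored as caspase 3/7 luminescence following a 12-hour exposure to an 11-point compound series.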

The nature of assay [8]: HEK293 24hr Apoptosis Induction qHTS against the NCATS CANVASS Library (AID 1347359). Put shortly: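 Caspase-3/7 activation measured as luminescence from the DEVD-based Caspase-Glo reagent, 15 min at room temperature, following 24-hour compound treatment of HEK293 cells.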
The nature of assay [9]: HPAF-II 18hr Apoptosis Induction qHTS against the NCATS CANVASS Library (AID 1347360). Put shortly:
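Caspase-3/7 activation was measured with luminescent Caspase-Glo 3/7 reagent (15 min, RT) in HPAF-II cancer cells (500 cells/well). Before detection, cells had been treated for 18 h at 37 C with compounds (11 points).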

Assay [10] in a line: HEK293 12hr Apoptosis Induction qHTS against the NCATS CANVASS Library (AID 1347361). Put shortly:
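HEK293 cells (500/well, DMEM + 10% FBS) were exposed to natural products across an 11-point series for 12 hours at 37 degrees C. Caspase-3/7 activity was then measured with DEVD luciferase luminescence after 15 min at room temperature.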

The test system of assay [11] is NAD(P)H diaphorase (Clostridium kluyveri). Put plainly: Diaphorse counterscreen qHTS: Assay Interference Panel against the NCATS CANVASS Library (AID 1347362). Put shortly: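 Counterscreen for coupling-enzyme interference: resorufin fluorescence from resazurin/NADH turnover, read after 5 min at room temperature. Compounds were tested over an 11-point series after 15 min dark preincubation with diaphorase in PBS-Tween.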

The target in assay [12] is Luciferin 4-monooxygenase (Photinus pyralis) (UniProt P08659). Put plainly: Firefly luciferase counterscreen qHTS: Assay Interference Panel against the NCATS CANVASS Library (AID 1347363). Further: series mostly up to about 57 µM. Put shortly: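 Luminescence inhibition readout: compounds (11-point qHTS) sat 15 min at room temperature with substrate mix (0.013 mM luciferin and ATP), then firefly luciferase was added and signal read 5 min later.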
Luciferin 4-monooxygenase (Photinus pyralis), sequence (P08659 whole entry, looked up): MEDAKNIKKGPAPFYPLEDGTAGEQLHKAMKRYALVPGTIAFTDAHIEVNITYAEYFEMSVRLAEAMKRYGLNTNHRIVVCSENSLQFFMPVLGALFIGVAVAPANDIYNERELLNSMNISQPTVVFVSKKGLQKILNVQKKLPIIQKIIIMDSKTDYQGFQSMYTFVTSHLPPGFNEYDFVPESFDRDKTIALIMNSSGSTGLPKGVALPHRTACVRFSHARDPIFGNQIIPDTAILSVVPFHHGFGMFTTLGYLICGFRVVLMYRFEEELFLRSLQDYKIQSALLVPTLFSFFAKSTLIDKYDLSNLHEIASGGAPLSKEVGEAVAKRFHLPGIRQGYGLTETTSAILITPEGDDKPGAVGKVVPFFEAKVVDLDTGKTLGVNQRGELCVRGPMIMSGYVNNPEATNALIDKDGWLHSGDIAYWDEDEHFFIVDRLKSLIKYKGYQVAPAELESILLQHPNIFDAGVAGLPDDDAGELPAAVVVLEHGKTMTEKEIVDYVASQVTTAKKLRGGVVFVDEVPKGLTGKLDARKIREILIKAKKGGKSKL

The nature of assay [13]: qHTS for ATAD5 Agonist screened against the NCATS CANVASS Library (AID 1347367).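 Further: luciferase reporter driven by ATAD5 which rises upon DNA damage.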 Put shortly:
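Genotoxicity via ATAD5-luciferase luminescence after 16 h compound exposure (11-point series) at 37C in HEK293T-ATAD5 cells. CellTiter-Fluor viability read precedes the luminescence read; MMS serves as positive control.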

Assay [14] is described as follows: qHTS for ATAD5 Antagonist screened against the NCATS CANVASS Library (AID 1347370). Further: nearly all actives have a fitted effect of over 65% in size. Further: potency means the concentration at half of the fitted maximal effect. Put shortly: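 HEK293T cells with a stably integrated ATAD5-controlled luciferase reporter were exposed to compounds (11-pt) alongside 10 uM 5-fluorouridine as ATAD5 stabilizer for 16hr at 37C. Viability was read by CellTiter-Fluor fluorescence, then ATAD5 by luminescence.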
The nature of assay [15]: J3T Cancer Cell Toxicity qHTS against the NCATS CANVASS Library (AID 1347371). Further: potency means the concentration at half of the fitted maximal effect. Put shortly:
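Viability of the J3T glioma line from dog is scored by ATP luminescence after a 72 hr incubation with natural products.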

Assay [16] addresses Nuclear receptor subfamily 1 group I member 3 (Homo sapiens) (UniProt Q14994). Put plainly: qHTS for Constitutive Androstane Receptor (CAR) Agonist screened against the NCATS CANVASS Library (AID 1347373).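 Further: every well also contained 1.5 µM PK11195 alongside the test compound.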 Put shortly: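 CAR agonism is scored as CYP2B6-promoter luciferase induction in a double-stable transfected HepG2 line, where 1.5uM PK11195 is included in each well. Compounds were tested over a 24hr exposure.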

Assay [17] can be described thus: 10-beta competent E. coli microbial cell viability qHTS against the NCATS CANVASS Library (AID 1347376). Further: series mostly up to about 46 µM. Put shortly: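 Cytotoxicity toward competent E. coli is scored from cellular ATP content via BacTiter-Glo luminescence following overnight compound exposure at 37C, 5% CO2.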
A short description of assay [18]: qHTS for Inflammasome Signaling Inhibitors: IL-1-beta AlphaLISA screen against the NCATS CANVASS Library (AID 1347379).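 Further: human THP-1 cells primed with LPS then triggered with ATP; secreted IL-1B measured as AlphaLISA emission at 615 nm.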 Further: potency means the concentration at half of the fitted maximal effect. Put shortly: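 Human THP-1 cells were pretreated 1 hr at 37 °C with compounds (up to 57.5 uM final), then stimulated with LPS (250 ng/mL final) and ATP (1.25 mM final). Secreted IL-1B was read by AlphaLISA after 16 hr.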
A short description of assay [19]: Inflammasome Signaling qHTS Counterscreen: IL-1-beta AlphaLISA counterscreen against the NCATS CANVASS Library (AID 1347381).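 Further: cell-free check with purified IL-1β in medium and no THP-1 cells; series mostly up to about 57 µM.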 Put shortly:
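To flag interference with the AlphaLISA read-out, a known amount of purified IL-1-beta (4 pg) replaced cell supernatant. Detection used anti-IL-1-beta acceptor beads, biotinylated antibody and streptavidin donor beads at room temperature.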

The nature of assay [20]: qHTS for Hypoxia signaling pathway (HIF-1) agonists against the NCATS CANVASS Library (AID 1347375). Put shortly: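 Inducers of HIF-1 signaling were detected in ME-180 cells bearing an HRE-driven beta-lactamase reporter after 17 h compound exposure. Activity came from CCF4-AM FRET emission ratio (460/530 nm) in qHTS format.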

Inconclusive results are not listed. The source made the active and inactive calls. The call rests on the fitted dose curve; in most records, active means well fitted curve in the direction sought with a large enough effect; inconclusive means small, poorly fitted or top-dose-only effect, or another doubt; inactive means no such curve, though single readings can be large; an effect the other way counts as inactive or inconclusive.

Nuclear receptor subfamily 1 group I member 3 (Homo sapiens), sequence (Q14994 whole entry, looked up): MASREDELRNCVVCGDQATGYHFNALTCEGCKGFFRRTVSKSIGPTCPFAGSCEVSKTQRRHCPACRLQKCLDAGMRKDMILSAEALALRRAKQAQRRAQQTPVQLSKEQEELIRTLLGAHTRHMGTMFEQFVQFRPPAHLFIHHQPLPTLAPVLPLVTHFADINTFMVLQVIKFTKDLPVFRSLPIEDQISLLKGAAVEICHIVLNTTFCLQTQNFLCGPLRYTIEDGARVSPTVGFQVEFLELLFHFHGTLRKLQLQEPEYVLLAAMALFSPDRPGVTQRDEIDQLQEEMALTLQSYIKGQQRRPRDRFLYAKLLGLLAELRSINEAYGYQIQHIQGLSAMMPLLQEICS

As to `CCCCCCCCC[C@@H]1C[C@@H]2CC[C@H]3[C@@H](C(=O)OCCCCN=C(N)N)[C@@H](C)N=C(N1)N23`, the Potency entry in assay [1], in assay [7], in [8], in [9], in assay [10] and in assay [11] was “inactive” throughout. Besides, the Potency entry in assay [12], in assay [13] and in [14] was “inactive” throughout. Moreover, the Potency in [2] was 13 µM (active); in assay [3], 14.7 µM (active); in assay [4] it was 10.3 µM (active); in [5], 14.7 µM (active); in assay [15], 11.5 µM (active); in assay [18] it was 21.2 µM (active). Besides, the result in [6], in assay [16], in assay [17] and in assay [19] was inactive.

`C1=C2CCCN[C@@H]2[C@@H]2CCN3CCCC[C@@H]3[C@H](C1)C2`: the Potency entry in assay [1], in assay [2], in assay [3], in assay [4], in assay [5] and in [7] was “inactive” throughout. For the same molecule, the Potency result in [8], in assay [9], in assay [10], in assay [11], in assay [12] and in assay [13] was “inactive” each time. Further, the Potency entry in [14], in assay [15], in [20] and in [18] was “inactive” throughout. Moreover, the outcome in assay [6], in assay [16], in [17] and in assay [19] was inactive.

For the molecule `CO[C@H]1/C=C/CC[C@@H](S[C@@H]2O[C@H](CO)[C@@H](O)[C@H](O)[C@H]2O)CC(=O)O[C@@H](/C(C)=C/[C@H](C)C(=O)CCCC2CC(=O)NC(=O)C2)[C@@H](C)[C@@H]1O`, the Potency entry in assay [1], in [7], in assay [8], in assay [9], in assay [10] and in [11] was “inactive” in each case. Besides, the Potency result in [12], in [13] and in assay [20] was “inactive” in each case. Further, the Potency in assay [2] is 3.75 µM (active); in assay [3], 8.41 µM (active); in assay [4], 2.98 µM (active); in assay [5], 4.21 µM (active); in assay [14], 4.17 µM (active); in assay [18], 30.6 µM (active). The molecule was classed as inactive in [6], in [17] and in [19].

For the molecule `C=C1C(=O)C[C@H]2C[C@@H]1[C@]2(C)CCC=C(C)C`, in assay [1], the Potency was 17.5 µM (active). Further, the Potency result in assay [2], in assay [3], in assay [4], in assay [5], in assay [7] and in [8] was “inactive” each time. The Potency entry in assay [9], in assay [10], in [11], in assay [12], in [13] and in assay [14] was “inactive” in each case. Also, the Potency entry in assay [15], in assay [20] and in [18] was “inactive” throughout. Besides, the call in assay [6], in [16], in assay [17] and in assay [19] was inactive.

`COc1ccc2cc(NC(=O)C3=NO[C@H]4[C@H](O)C=C[C@@H](Cl)[C@@]4(O)C3)c(=O)oc2c1OC`: the Potency in [1] is 49.3 µM (active). The Potency result in assay [2], in assay [3], in assay [4], in assay [5], in assay [7] and in assay [8] was “inactive” each time. Also, the Potency result in assay [9], in assay [10], in [11], in assay [12], in assay [13] and in [15] was “inactive” in each case. In addition, the Potency result in assay [20] and in [18] was “inactive” throughout. The call in [6], in [16], in assay [17] and in [19] was inactive.
